ChEMBL document CHEMBL1961873, “Compounds: GSK PKIS; Assays: Nanosyn kinase panel” (2012)
“And” between values parts separate entries of the source, which are not always exact repeats. Identical values can stand only once.

Key:
[1] = target: Tyrosine-protein kinase Fer (Homo sapiens) (UniProt P16591); settings: at 1 µM
[2] = target: Tyrosine-protein kinase Fes/Fps (Homo sapiens) (UniProt P07332); settings: at 0.1 µM
[3] = target: Tyrosine-protein kinase Fes/Fps (Homo sapiens) (UniProt P07332); settings: at 1 µM
[4] = target: Fibroblast growth factor receptor 1 (Homo sapiens) (UniProt P11362); settings: at 0.1 µM
[5] = target: Fibroblast growth factor receptor 1 (Homo sapiens) (UniProt P11362); settings: at 1 µM
[6] = target: Fibroblast growth factor receptor 2 (Homo sapiens) (UniProt P21802); settings: at 0.1 µM
[7] = target: Fibroblast growth factor receptor 2 (Homo sapiens) (UniProt P21802); settings: at 1 µM
[8] = target: Fibroblast growth factor receptor 3 (Homo sapiens) (UniProt P22607); settings: at 0.1 µM
[9] = target: Fibroblast growth factor receptor 3 (Homo sapiens) (UniProt P22607); settings: at 1 µM
[10] = target: Fibroblast growth factor receptor 4 (Homo sapiens) (UniProt P22455); settings: at 0.1 µM;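 also: values are mean percent inhibition of FGFR4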
Sequence of Fibroblast growth factor receptor 4 (Homo sapiens) (P22455 22-802 limits assumed): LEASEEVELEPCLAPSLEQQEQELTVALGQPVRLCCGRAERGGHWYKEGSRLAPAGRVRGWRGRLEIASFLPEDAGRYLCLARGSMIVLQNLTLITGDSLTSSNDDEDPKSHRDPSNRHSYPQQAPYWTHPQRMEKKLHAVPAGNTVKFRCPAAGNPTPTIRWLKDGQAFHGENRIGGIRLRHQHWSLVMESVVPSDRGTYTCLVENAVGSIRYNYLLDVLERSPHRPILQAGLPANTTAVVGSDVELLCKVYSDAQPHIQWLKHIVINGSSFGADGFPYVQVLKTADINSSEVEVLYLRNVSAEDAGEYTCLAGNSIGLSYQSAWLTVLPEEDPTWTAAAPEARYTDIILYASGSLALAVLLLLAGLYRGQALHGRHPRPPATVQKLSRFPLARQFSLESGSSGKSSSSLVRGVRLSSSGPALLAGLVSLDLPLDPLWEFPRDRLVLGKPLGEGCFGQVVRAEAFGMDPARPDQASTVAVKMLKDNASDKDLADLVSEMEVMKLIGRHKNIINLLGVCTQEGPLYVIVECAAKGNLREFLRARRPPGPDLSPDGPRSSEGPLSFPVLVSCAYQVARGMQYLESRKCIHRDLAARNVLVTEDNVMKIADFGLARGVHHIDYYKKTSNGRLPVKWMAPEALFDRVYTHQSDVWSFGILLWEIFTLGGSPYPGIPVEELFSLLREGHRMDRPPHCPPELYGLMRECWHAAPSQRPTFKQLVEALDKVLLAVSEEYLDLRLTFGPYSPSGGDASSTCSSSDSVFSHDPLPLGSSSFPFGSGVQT

Sequence of Tyrosine-protein kinase Fer (Homo sapiens) (P16591 whole entry, looked up): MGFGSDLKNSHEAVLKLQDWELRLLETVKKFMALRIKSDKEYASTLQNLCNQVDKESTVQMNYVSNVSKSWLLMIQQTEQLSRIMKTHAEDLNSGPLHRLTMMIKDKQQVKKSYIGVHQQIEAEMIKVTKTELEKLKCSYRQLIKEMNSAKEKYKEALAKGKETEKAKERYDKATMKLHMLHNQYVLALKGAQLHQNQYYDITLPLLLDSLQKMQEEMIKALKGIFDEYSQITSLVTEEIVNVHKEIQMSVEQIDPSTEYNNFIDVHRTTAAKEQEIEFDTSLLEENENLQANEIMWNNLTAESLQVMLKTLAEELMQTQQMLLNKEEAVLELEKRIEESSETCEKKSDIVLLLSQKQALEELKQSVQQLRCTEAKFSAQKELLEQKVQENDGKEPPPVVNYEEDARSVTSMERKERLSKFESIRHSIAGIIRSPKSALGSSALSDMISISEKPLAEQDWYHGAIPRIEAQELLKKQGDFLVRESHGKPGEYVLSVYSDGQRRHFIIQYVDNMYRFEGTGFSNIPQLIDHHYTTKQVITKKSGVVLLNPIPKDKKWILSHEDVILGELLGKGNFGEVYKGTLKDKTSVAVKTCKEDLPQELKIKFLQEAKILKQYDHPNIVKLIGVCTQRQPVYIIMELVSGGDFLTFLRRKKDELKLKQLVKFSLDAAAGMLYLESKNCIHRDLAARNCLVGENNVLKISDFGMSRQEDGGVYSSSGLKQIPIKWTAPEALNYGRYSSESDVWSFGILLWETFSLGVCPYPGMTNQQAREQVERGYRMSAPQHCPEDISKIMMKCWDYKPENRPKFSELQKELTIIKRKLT
Sequence of Tyrosine-protein kinase Fes/Fps (Homo sapiens) (P07332 whole entry): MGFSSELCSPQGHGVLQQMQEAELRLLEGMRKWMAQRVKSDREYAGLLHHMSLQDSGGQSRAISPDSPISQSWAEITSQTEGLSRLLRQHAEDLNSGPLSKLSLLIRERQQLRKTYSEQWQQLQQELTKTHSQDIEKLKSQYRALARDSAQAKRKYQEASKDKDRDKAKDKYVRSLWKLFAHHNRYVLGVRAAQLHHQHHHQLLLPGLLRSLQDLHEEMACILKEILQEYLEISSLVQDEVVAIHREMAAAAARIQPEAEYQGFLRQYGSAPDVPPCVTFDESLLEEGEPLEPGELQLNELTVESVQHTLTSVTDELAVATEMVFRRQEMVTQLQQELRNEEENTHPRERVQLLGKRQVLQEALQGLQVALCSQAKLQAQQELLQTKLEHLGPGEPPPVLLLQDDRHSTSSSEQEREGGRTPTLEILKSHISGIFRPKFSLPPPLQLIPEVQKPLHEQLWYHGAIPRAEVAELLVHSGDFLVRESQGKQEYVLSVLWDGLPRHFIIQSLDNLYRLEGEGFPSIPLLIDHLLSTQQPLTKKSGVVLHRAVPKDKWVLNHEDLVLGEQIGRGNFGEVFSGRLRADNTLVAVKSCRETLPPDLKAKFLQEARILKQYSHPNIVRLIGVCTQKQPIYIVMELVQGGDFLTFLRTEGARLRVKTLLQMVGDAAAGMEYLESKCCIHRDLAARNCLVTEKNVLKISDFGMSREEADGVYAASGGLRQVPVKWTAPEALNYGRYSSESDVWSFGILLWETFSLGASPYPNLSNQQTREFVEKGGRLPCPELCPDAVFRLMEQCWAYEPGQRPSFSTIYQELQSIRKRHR
Sequence of Fibroblast growth factor receptor 1 (Homo sapiens) (P11362 22-822 limits assumed): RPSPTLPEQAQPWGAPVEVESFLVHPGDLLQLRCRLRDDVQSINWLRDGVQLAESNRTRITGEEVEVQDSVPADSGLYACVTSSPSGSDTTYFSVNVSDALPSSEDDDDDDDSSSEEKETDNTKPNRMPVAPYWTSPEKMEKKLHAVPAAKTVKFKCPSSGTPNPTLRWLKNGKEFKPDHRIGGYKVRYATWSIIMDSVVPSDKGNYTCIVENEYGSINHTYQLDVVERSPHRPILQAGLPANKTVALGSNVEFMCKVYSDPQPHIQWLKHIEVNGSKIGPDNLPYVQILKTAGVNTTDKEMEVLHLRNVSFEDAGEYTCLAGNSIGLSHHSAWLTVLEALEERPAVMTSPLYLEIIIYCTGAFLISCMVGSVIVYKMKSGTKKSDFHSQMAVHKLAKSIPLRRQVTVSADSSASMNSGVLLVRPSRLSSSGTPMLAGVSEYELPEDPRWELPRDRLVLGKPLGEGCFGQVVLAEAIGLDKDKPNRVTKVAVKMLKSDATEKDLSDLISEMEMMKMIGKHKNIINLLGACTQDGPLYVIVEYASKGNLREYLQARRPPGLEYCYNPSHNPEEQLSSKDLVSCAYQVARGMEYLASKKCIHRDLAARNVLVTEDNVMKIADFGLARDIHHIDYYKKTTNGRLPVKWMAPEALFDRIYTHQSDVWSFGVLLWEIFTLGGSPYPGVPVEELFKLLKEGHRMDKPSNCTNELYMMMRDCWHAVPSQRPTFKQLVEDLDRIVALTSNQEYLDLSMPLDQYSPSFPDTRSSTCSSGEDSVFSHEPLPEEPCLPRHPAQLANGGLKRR
Sequence of Fibroblast growth factor receptor 2 (Homo sapiens) (P21802 22-821 limits assumed): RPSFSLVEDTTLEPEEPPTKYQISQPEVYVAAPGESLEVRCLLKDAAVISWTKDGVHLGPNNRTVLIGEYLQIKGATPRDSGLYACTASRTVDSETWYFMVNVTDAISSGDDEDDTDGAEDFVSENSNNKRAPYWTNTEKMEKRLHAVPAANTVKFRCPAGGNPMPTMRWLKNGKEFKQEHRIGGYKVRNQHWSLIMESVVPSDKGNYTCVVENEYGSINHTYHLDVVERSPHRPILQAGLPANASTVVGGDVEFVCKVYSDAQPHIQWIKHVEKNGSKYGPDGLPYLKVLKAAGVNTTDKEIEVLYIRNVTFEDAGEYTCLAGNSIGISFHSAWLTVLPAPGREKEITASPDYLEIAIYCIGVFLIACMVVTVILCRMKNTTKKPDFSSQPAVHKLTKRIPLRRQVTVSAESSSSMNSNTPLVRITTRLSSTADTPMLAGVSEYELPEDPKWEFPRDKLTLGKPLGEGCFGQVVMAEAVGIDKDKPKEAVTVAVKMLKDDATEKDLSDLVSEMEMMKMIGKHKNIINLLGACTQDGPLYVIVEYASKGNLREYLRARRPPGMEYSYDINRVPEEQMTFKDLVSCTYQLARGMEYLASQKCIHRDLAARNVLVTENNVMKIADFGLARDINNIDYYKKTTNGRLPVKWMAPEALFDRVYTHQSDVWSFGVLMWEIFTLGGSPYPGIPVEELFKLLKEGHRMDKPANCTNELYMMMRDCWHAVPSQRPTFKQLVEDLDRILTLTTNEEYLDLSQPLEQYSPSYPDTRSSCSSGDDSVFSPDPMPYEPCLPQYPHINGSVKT
Sequence of Fibroblast growth factor receptor 3 (Homo sapiens) (P22607 23-806 limits assumed): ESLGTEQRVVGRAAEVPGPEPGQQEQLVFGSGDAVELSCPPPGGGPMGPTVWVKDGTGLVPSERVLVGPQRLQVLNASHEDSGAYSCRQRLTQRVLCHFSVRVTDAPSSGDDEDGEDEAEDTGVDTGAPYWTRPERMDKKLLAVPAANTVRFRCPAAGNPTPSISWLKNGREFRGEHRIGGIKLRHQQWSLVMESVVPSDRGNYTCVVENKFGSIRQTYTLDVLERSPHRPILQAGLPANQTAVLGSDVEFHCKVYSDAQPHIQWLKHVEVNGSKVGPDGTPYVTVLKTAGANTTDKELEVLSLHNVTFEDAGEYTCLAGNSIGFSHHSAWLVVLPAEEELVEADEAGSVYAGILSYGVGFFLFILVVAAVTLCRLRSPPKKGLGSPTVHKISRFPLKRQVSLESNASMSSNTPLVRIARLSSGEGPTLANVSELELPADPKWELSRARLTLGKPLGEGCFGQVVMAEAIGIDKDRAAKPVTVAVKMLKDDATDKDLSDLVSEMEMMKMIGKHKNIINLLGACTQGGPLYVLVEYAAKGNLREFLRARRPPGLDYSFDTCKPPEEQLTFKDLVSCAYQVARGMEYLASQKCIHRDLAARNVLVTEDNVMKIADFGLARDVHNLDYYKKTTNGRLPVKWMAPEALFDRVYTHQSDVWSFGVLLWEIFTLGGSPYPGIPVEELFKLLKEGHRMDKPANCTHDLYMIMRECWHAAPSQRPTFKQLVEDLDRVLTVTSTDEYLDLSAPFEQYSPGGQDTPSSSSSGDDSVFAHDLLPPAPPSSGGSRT

c1cnn2ncc(-c3ccnc(NCCCN4CCOCC4)n3)c2c1
inhibition [1]: 1.85%
inhibition [2]: 2.2%
inhibition [3]: 5.72%
inhibition [4]: 1.29%
inhibition [5]: 2.22%
inhibition [6]: 1%
inhibition [7]: 3.87%
inhibition [8]: 3.61%
inhibition [9]: 1.83%
inhibition [10]: -0.18%

COc1cccc(Nc2nccc(-c3cnn4ncccc34)n2)c1
inhibition [1]: 48%
inhibition [2]: 8.87%
inhibition [3]: 50.3%
inhibition [4]: -2.04%
inhibition [5]: 4.55%
inhibition [6]: 1.68%
inhibition [7]: 16.6%
inhibition [8]: 0.93%
inhibition [9]: 10.9%
inhibition [10]: 1.56%

COc1ccc(Nc2ncc(-c3ccccc3)o2)cc1OC
inhibition [1]: 4.34%
inhibition [2]: 0.6%
inhibition [3]: 3.66%
inhibition [4]: -3.4%
inhibition [5]: 5.44%
inhibition [6]: 1.29%
inhibition [7]: 19.4%
inhibition [8]: 2.32%
inhibition [9]: 13.2%
inhibition [10]: 0.41%

COc1cccc(-n2ncc3c(N/N=C/c4ccc(C(=O)NCCN(C)C)cc4)ncnc32)c1
inhibition [1]: 1.12%
inhibition [2]: 1.87%
inhibition [3]: 3.63%
inhibition [4]: 4.74%
inhibition [5]: 9.7%
inhibition [6]: 5.08%
inhibition [7]: 10.7%
inhibition [8]: 6.47%
inhibition [9]: 9.95%
inhibition [10]: 0.01%

O=C(O[C@H]1CN[C@H](C#Cc2cc3ncnc(Nc4ccc(OCc5cccc(F)c5)c(Cl)c4)c3s2)C1)N1CCOCC1
inhibition [1]: 5.25%
inhibition [2]: 3.88%
inhibition [3]: 3.5%
inhibition [4]: 1.16%
inhibition [5]: 3.49%
inhibition [6]: 6.97%
inhibition [7]: 4.24%
inhibition [8]: 5.89%
inhibition [9]: 6.62%
inhibition [10]: 1.38%

NS(=O)(=O)c1cccc(N/C=C2\C(=O)Nc3ccccc32)c1
inhibition [1]: 6.18%
inhibition [2]: 3.03%
inhibition [3]: 3.46%
inhibition [4]: 5.1%
inhibition [5]: 8.92%
inhibition [6]: 7.77%
inhibition [7]: 26.9%
inhibition [8]: 8.3%
inhibition [9]: 21%
inhibition [10]: -4.72%

COc1ccccc1-c1cc(/C=C2\C(=O)Nc3ncc(Br)cc32)cc(Br)c1O
inhibition [1]: 9.31%
inhibition [2]: 3.24%
inhibition [3]: 4.41%
inhibition [4]: 3.85%
inhibition [5]: 14%
inhibition [6]: 6.66%
inhibition [7]: 18%
inhibition [8]: 8.55%
inhibition [9]: 14%
inhibition [10]: -0.86%

NC(=O)c1ccc2c(-c3ccnc(NCCCO)n3)c(-c3ccc(F)cc3)nn2c1
inhibition [1]: 6.71%
inhibition [2]: 3%
inhibition [3]: 5.19%
inhibition [4]: 8.04%
inhibition [5]: 8.15%
inhibition [6]: 4.29%
inhibition [7]: 9.62%
inhibition [8]: 5.45%
inhibition [9]: 7.13%
inhibition [10]: 0.14%

Nc1nonc1-c1nc2cnccc2n1C1CC1
inhibition [1]: 0.34% and 3.05%
inhibition [2]: 2.84% and 0.98%
inhibition [3]: 3.51% and 0.87%
inhibition [4]: 13.1% and 2.25%
inhibition [5]: 8.28% and -2.04%
inhibition [6]: 5.07% and -2.09%
inhibition [7]: 8.58% and -2.64%
inhibition [8]: 7.58% and 1.46%
inhibition [9]: 8.03% and -1.3%
inhibition [10]: 0.52% and -4.76%

CS(=O)(=O)CCNCc1ccc(-c2ccc3ncnc(Nc4ccc(OCc5ccccc5)cc4)c3c2)o1
inhibition [1]: 0.38%
inhibition [2]: 3.93%
inhibition [3]: 3.54%
inhibition [4]: 6.5%
inhibition [5]: 3.85%
inhibition [6]: 3.26%
inhibition [7]: 4.3%
inhibition [8]: 4.56%
inhibition [9]: 3.89%
inhibition [10]: 1.63%

c1ccc(-c2n[nH]cc2-c2ccnc(-c3ccc(OCCn4ccnc4)cc3)c2)nc1
inhibition [1]: 1.84%
inhibition [2]: -0.05%
inhibition [3]: -0.73%
inhibition [4]: -3.47%
inhibition [5]: 3.09%
inhibition [6]: 0.47%
inhibition [7]: 2.51%
inhibition [8]: 1.79%
inhibition [9]: 4.74%
inhibition [10]: 1.45%

COc1ccc(-c2nn3ncccc3c2-c2ccnc(Nc3ccc(F)c(F)c3)n2)cc1
inhibition [1]: 7.64%
inhibition [2]: 2.66%
inhibition [3]: 2.57%
inhibition [4]: 4.92%
inhibition [5]: 0.84%
inhibition [6]: 5.14%
inhibition [7]: 7.4%
inhibition [8]: 5.17%
inhibition [9]: 7.65%
inhibition [10]: 1.42%

CC1=C(C(=O)Nc2ccc3[nH]nc(C)c3c2)C(c2ccc(C(F)(F)F)cc2)CC(=O)N1 (stereo not given)
inhibition [1]: 3.02%
inhibition [2]: 1.58%
inhibition [3]: 2.34%
inhibition [4]: -0.57%
inhibition [5]: 9.3%
inhibition [6]: 4.48%
inhibition [7]: 13.4%
inhibition [8]: 5.62%
inhibition [9]: 8.47%
inhibition [10]: -0.06%

Nc1nccc(-c2c(-c3ccc(F)cc3)ncn2C2CCNCC2)n1
inhibition [1]: -1.75% and 3.19%
inhibition [2]: -3.81% and -0.12%
inhibition [3]: -3.68% and -0.18%
inhibition [4]: -5.66% and -0.16%
inhibition [5]: -4.83% and 1.62%
inhibition [6]: -3.3% and 0.04%
inhibition [7]: -3.58% and 1.03%
inhibition [8]: -3.25% and 3.33%
inhibition [9]: -1.53% and 2.36%
inhibition [10]: -0.08% and 3.95%

CNC(=O)c1cncc(/C=C/c2ccccc2C)c1
inhibition [1]: 4.88%
inhibition [2]: 2.38%
inhibition [3]: 1.6%
inhibition [4]: 4.11%
inhibition [5]: 3.14%
inhibition [6]: 2.42%
inhibition [7]: 4.95%
inhibition [8]: 6.04%
inhibition [9]: 4.39%
inhibition [10]: 0.55%

O=C(O[C@H]1CN[C@H](C#Cc2cc3ncnc(Nc4ccc5c(ccn5Cc5cc(F)ccc5F)c4)c3s2)C1)N1CCOCC1
inhibition [1]: 5.55%
inhibition [2]: 3.3%
inhibition [3]: 3.52%
inhibition [4]: -0.06%
inhibition [5]: 2.23%
inhibition [6]: 3.95%
inhibition [7]: 4.22%
inhibition [8]: 5.33%
inhibition [9]: 3.1%
inhibition [10]: -1.92%

CS(=O)(=O)Nc1ccc(-c2cc(-c3ccccc3)cc(C(N)=O)c2N)cc1
inhibition [1]: 1.1%
inhibition [2]: 1.07%
inhibition [3]: 1.64%
inhibition [4]: 0.45%
inhibition [5]: 3.2%
inhibition [6]: 1.73%
inhibition [7]: 4.95%
inhibition [8]: -0.12%
inhibition [9]: 8.3%
inhibition [10]: 0.07%

N#Cc1cccc(Nc2ncc(-c3ccccc3)o2)c1
inhibition [1]: 5.33%
inhibition [2]: 0.93%
inhibition [3]: 1.79%
inhibition [4]: -4.35%
inhibition [5]: 2.95%
inhibition [6]: 2.66%
inhibition [7]: 7.1%
inhibition [8]: 2.72%
inhibition [9]: 4.48%
inhibition [10]: -2.65%

CS(=O)(=O)CCNCc1ccoc1-c1ccc2ncnc(Nc3ccc(OCc4ccccc4)cc3)c2c1
inhibition [1]: 1.52%
inhibition [2]: 1.6%
inhibition [3]: 0.27%
inhibition [4]: -2.87%
inhibition [5]: 2.44%
inhibition [6]: -0.37%
inhibition [7]: 2.62%
inhibition [8]: 2.09%
inhibition [9]: 3.53%
inhibition [10]: 0.96%

CN1CCN(Cc2ccc(-c3cc4ncnc(Nc5ccc(OCc6cccc(F)c6)c(Cl)c5)c4s3)o2)CC1
inhibition [1]: 7.48% and 15.1%
inhibition [2]: 2.89% and 4.05%
inhibition [3]: 6.42% and 6.83%
inhibition [4]: 2.24% and 7.51%
inhibition [5]: 2.3% and 1.47%
inhibition [6]: 3.18% and 3.5%
inhibition [7]: 4.91% and 4.73%
inhibition [8]: 3.81% and 6.54%
inhibition [9]: 2.58% and 3.34%
inhibition [10]: 0.04% and -5.98%

Cc1cc(O)cc(C)c1/C=C/c1cncc(C(N)=O)c1
inhibition [1]: 1.87%
inhibition [2]: 1.69%
inhibition [3]: 1.94%
inhibition [4]: 2.16%
inhibition [5]: 7.91%
inhibition [6]: 2.08%
inhibition [7]: 7.34%
inhibition [8]: 4.56%
inhibition [9]: 4.79%
inhibition [10]: -4.55%

Cc1nnc(-c2cccc(-c3ccc(C(=O)NCC4CC4)cc3)c2)o1
inhibition [1]: 3.05%
inhibition [2]: 4.04%
inhibition [3]: 4.25%
inhibition [4]: 2.64%
inhibition [5]: 0.61%
inhibition [6]: 4.95%
inhibition [7]: 5.08%
inhibition [8]: 6.23%
inhibition [9]: 6.22%
inhibition [10]: -0.29%

FC(F)(F)CNc1nccc(-c2cnn3ncccc23)n1
inhibition [1]: 0.92%
inhibition [2]: 2.11%
inhibition [3]: 1.66%
inhibition [4]: 4.83%
inhibition [5]: 2.89%
inhibition [6]: 4.25%
inhibition [7]: 3.09%
inhibition [8]: 3.73%
inhibition [9]: 2.58%
inhibition [10]: 1.62%

COc1cc(N2CCN(C(C)C)CC2)ccc1Nc1nc(Nc2cccc(F)c2C(=O)O)c2cc[nH]c2n1
inhibition [1]: 75.6%
inhibition [2]: 18.5%
inhibition [3]: 63.7%
inhibition [4]: 2.19%
inhibition [5]: 6.27%
inhibition [6]: 7.3%
inhibition [7]: 9.34%
inhibition [8]: 4.65%
inhibition [9]: 8.48%
inhibition [10]: -2.62%

CN1CCC(n2cnc(-c3ccc(F)cc3)c2-c2ccnc(NCCO)n2)CC1
inhibition [1]: 7.14%
inhibition [2]: 2.72%
inhibition [3]: 3.24%
inhibition [4]: 3.14%
inhibition [5]: -2.05%
inhibition [6]: 3.73%
inhibition [7]: 6.49%
inhibition [8]: 7.57%
inhibition [9]: 5.67%
inhibition [10]: -1.01%

CCOc1ccc2c(-c3ccnc(Nc4cc(OC)cc(C(F)(F)F)c4)n3)cnn2n1
inhibition [1]: 8.05%
inhibition [2]: 0.16%
inhibition [3]: 0.05%
inhibition [4]: 4.3%
inhibition [5]: -0.38%
inhibition [6]: -1.84%
inhibition [7]: 3.9%
inhibition [8]: 1.13%
inhibition [9]: 2.09%
inhibition [10]: 0.25%

Fc1ccc(Nc2nccc(-c3c(-c4ccc(C(F)(F)F)cc4)nn4ncccc34)n2)cc1F
inhibition [1]: 4.28%
inhibition [2]: 3.21%
inhibition [3]: 3.35%
inhibition [4]: 7.42%
inhibition [5]: 4.6%
inhibition [6]: 5.3%
inhibition [7]: 6.72%
inhibition [8]: 6.52%
inhibition [9]: 4.25%
inhibition [10]: -0.65%

Cn1c(-c2nonc2N)nc2cnccc21
inhibition [1]: 6.7%
inhibition [2]: 2.6%
inhibition [3]: 3.53%
inhibition [4]: 4.78%
inhibition [5]: 2.36%
inhibition [6]: 2.83%
inhibition [7]: 1.91%
inhibition [8]: 5.11%
inhibition [9]: 1.94%
inhibition [10]: -0.24%

CS(=O)(=O)Nc1ccc(-c2ccc3c(NC(=O)C4CC4)n[nH]c3c2)cc1
inhibition [1]: 11.5%
inhibition [2]: 2.68%
inhibition [3]: 4.38%
inhibition [4]: 6.04%
inhibition [5]: 6.36%
inhibition [6]: 3.37%
inhibition [7]: 8.17%
inhibition [8]: 6.11%
inhibition [9]: 5.97%
inhibition [10]: -2.39%

COc1c(C(N)=O)cc(-c2ccc(Cl)cc2)cc1-c1ccc(S(N)(=O)=O)cc1
inhibition [1]: 5.66%
inhibition [2]: 3.78%
inhibition [3]: 5.26%
inhibition [4]: 7.12%
inhibition [5]: 7.58%
inhibition [6]: 5.92%
inhibition [7]: 5.85%
inhibition [8]: 5.11%
inhibition [9]: 6.87%
inhibition [10]: 4.18%

CC1(C)CC(n2cnc(-c3ccc(F)cc3)c2-c2ccnc(N)n2)CC(C)(C)N1
inhibition [1]: 0.17%
inhibition [2]: -0.11%
inhibition [3]: -0.76%
inhibition [4]: 6.46%
inhibition [5]: 1.68%
inhibition [6]: -0.84%
inhibition [7]: -0.31%
inhibition [8]: 1.59%
inhibition [9]: 1.55%
inhibition [10]: -1.33%
